The text below walks through data of PubChem BioAssay.

Activity calls are given as the source filed them.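 Rule for the calls, unless noted: active = compounds that lower viability of the colon cancer cells in the luminescence readout, with no numeric limit stated; inactive = the rest.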

Test [1] in a line: stimulators of nuclear beta-catenin in C2C12, primary screen, imaging, WNT3A-conditioned medium, mouse C2C12, NPC library (AID 1117326; in the data active = nuclear beta-catenin stimulation mostly above about 4.2%, no sharp cut-off; inactive = mostly below about 10%; note: reference of the scale not given here). The settings on record: stronger effect = higher value.
Test [2] can be described thus: stimulators of insulin release from INS-1E, primary screen, cell-based, 5 mM glucose, NPC library (AID 1117329;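 active = compound raises insulin release from rat beta cells at 5 mM glucose, no numeric limit stated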; note: reference of the scale not given here). The settings on record: rat INS-1E insulin secretion, at 10 µM, stronger effect = higher value.
The nature of test [3]: growth inhibition of GSK3B-pretreated HCT116 cells – cell-based, CellTiter-Glo, 0.2 to 20 µM (AID 1117336;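 active = compounds lowering colon cancer cell viability after pretreatment blocking the GSK3B kinase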). The settings on record: HCT116 viability after GSK3B inhibitor, at 20 µM, stronger effect = higher value. Background: ATP-based viability assays read luminescence as a measure of living cells.
A short description of test [4]: inhibition of endothelial tube formation, primary screen, imaging, VEGF stimulated, CD31 staining, tube area, NPC library (AID 1117340;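 active = compound that reduces growth-factor-driven endothelial tube area in a mixed cell culture, no cutoff stated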). The settings on record: VEGF-stimulated ADSC/ECFC co-culture, at 10 µM, stronger effect = higher value.
The nature of test [5]: glucagon-like peptide 1 release enhancers, primary assay, NCI-H716 cell line, NPC library (AID 1117341;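 active = compound raises GLP1 secretion from the human gut endocrine cells, with no numeric limit stated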; note: reference of the scale not given here). The settings on record: NCI-H716 cells, at 10 µM, stronger effect = higher value.
Test [6] in a line: HCT116 colon cancer cell growth inhibition, primary screen, CellTiter-Glo luminescence, NPC library (AID 1117342;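 active = compounds that lower survival of HCT116 colon cancer cells in the luminescence readout, no numeric limit stated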). The settings on record: at 20 µM (top of the series).
Test [7] is described as follows: CellTiter-Glo luminescent readout of SW480 viability loss, NPC library primary (AID 1117343). The settings on record: CellTiter-Glo luminescence; at 20 µM (top of the series).
Test [8] in a line: decreased DLD-1 cellular survival, CellTiter-Glo luminescent readout, NPC compound collection, primary HTS (AID 1117346;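 active = compounds that lower survival of DLD-1 colon cancer cells in the luminescence readout, no cutoff given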). The settings on record: DLD-1 viability, CellTiter-Glo luminescence; at 20 µM (top of the series).

As for `Cc1onc(-c2c(F)cccc2Cl)c1C(=O)Cl`, the nuclear beta-catenin stimulation in test [1] (at 10 µM) was -0.1% (inactive); in test [1] (stimulation, at 2 µM), 0.5%. In test [2], the insulin secretion stimulation is 1.1% (inactive). In test [3], the viability decrease was -3.1% (inactive). For the same molecule, in test [4], the tube area decrease is -12.5% (inactive). For the same molecule, the GLP1 secretion stimulation in test [5] is -1.4% (inactive). The inhibition of viability in test [6] was 0.4% (inactive). For the same molecule, the results for the viability decrease (inhibition) in test [7] and in test [8] were -2.6% (inactive) and 2.8% (inactive), respectively.
On to `CC(=O)SCC(CC(=O)c1ccc(C)cc1)C(=O)O` (stereo not given), for which the nuclear beta-catenin stimulation in test [1] (at 10 µM) was 0.5% (inactive); in test [1] (stimulation, at 2 µM) it was -0.4%. For the same molecule, in test [2], the insulin secretion stimulation was 2.9% (inactive). The viability decrease in test [3] was -5.5% (inactive). Further, the tube area decrease in test [4] is -18.7% (inactive). In addition, the GLP1 secretion stimulation in test [5] is 1.4% (inactive). For the same molecule, the inhibition of viability in test [6] is -12.2% (inactive). In addition, the viability decrease (inhibition) in test [7] is -19.1% (inactive); in test [8], -15.2% (inactive).
For `O=C(O)CCCC[P+](c1ccccc1)(c1ccccc1)c1ccccc1`, the nuclear beta-catenin stimulation in test [1] (at 10 µM) was -2.3% (inactive); in test [1] (stimulation, at 2 µM), -0.2%. For the same molecule, in test [2], the insulin secretion stimulation was 3.5% (inactive). Further, in test [3], the viability decrease was -11% (inactive). Besides, in test [4], the tube area decrease was 7.8% (inactive). In addition, the GLP1 secretion stimulation in test [5] is 2.8% (inactive). In test [6], the inhibition of viability was -8.2% (inactive). Also, the viability decrease (inhibition) was -3.6% (inactive) in test [7] and 2.9% (inactive) in test [8].
As to `CC(=O)Oc1ccc(C2(c3ccc(OC(C)=O)cc3)C(=O)Nc3ccccc32)cc1`, the nuclear beta-catenin stimulation in test [1] (at 10 µM) was 1.7% (inactive); in test [1] (stimulation, at 2 µM), 0.9%. Moreover, the insulin secretion stimulation in test [2] is -2.1% (inactive). In test [3], the viability decrease is 32.6% (inactive). In addition, the tube area decrease in test [4] was 51.8% (active). In test [5], the GLP1 secretion stimulation is 4% (inactive). The inhibition of viability in test [6] is 39% (inactive). Moreover, the figures for the viability decrease (inhibition) in test [7] and in test [8] were 15.8% (inactive) and 49.1% (inactive), respectively.
For the molecule `CN(C)[C@@H]1C(=O)C(C(N)=O)=C(O)[C@@]2(O)C(=O)C3=C(O)c4c(O)cccc4C[C@H]3C[C@@H]12`, the nuclear beta-catenin stimulation in test [1] (at 10 µM) was 11% (inactive); in test [1] (stimulation, at 2 µM), -0.5%. Besides, the insulin secretion stimulation in test [2] is -3% (inactive). Besides, the viability decrease in test [3] was 98.1% (active). Also, the tube area decrease in test [4] was -5.9% (inactive). Moreover, the GLP1 secretion stimulation in test [5] was 18.7% (inactive). Besides, the inhibition of viability in test [6] was 75.5% (active). For the same molecule, the results for the viability decrease (inhibition) in test [7] and in test [8] were 100% (active) and 89.5% (active), respectively.
Take `Oc1ccccc1C=NCc1ccccc1`: the nuclear beta-catenin stimulation was -0.8% (inactive) in test [1] (at 10 µM) and -0.6% in test [1] (stimulation, at 2 µM). Further, the insulin secretion stimulation in test [2] is -2.2% (inactive). For the same molecule, the viability decrease in test [3] was 0.9% (inactive). The tube area decrease in test [4] is -29.7% (inactive). In test [5], the GLP1 secretion stimulation was 3.8% (inactive). The inhibition of viability in test [6] is 0.1% (inactive). Further, the viability decrease (inhibition) in test [7] was 13.6% (inactive); in test [8], 0.75% (inactive).
Regarding `OC(C#CCN1CCCC1)(c1ccccc1)c1ccccc1`, the nuclear beta-catenin stimulation in test [1] (at 10 µM) was 1.6% (inactive); in test [1] (stimulation, at 2 µM), 0.1%. Besides, the insulin secretion stimulation in test [2] is 4.7% (inactive). Also, the viability decrease in test [3] is 20.5% (inactive). Also, the tube area decrease in test [4] was 11.1% (inactive). Also, the GLP1 secretion stimulation in test [5] was 5.5% (inactive). In test [6], the inhibition of viability was 21.4% (inactive). Besides, the viability decrease (inhibition) is 9.7% (inactive) in test [7] and -4.2% (inactive) in test [8].
`O=C(OC1C[C@@H]2CC3C[C@@H](C1)N2CC3=O)c1c[nH]c2ccccc12` (stereo not given in full): the nuclear beta-catenin stimulation in test [1] (at 10 µM) is -1.1% (inactive); in test [1] (stimulation, at 2 µM), -0.5%. In addition, the insulin secretion stimulation in test [2] was 10.8% (inactive). For the same molecule, the viability decrease in test [3] was 4.3% (inactive). In test [4], the tube area decrease is -15.2% (inactive). Further, the GLP1 secretion stimulation in test [5] was 0.9% (inactive). The inhibition of viability in test [6] is 42% (inactive). In addition, the values for the viability decrease (inhibition) in test [7] and in test [8] were 12.6% (inactive) and 17.7% (inactive), respectively.
In the case of `CCC(=O)Oc1ccc2c(c1)CC[C@@H]1[C@@H]2CC[C@@]2(C)[C@H]1C[C@@H](OC(=O)CC)[C@@H]2OC(=O)CC`, the nuclear beta-catenin stimulation in test [1] (at 10 µM) was 1.7% (inactive); in test [1] (stimulation, at 2 µM) it was 1.2%. Also, in test [2], the insulin secretion stimulation was 2.5% (inactive). Also, the viability decrease in test [3] was -51.4% (inactive). For the same molecule, in test [4], the tube area decrease is 28.9% (inactive). Moreover, the GLP1 secretion stimulation in test [5] is -6.9% (inactive). Further, the inhibition of viability in test [6] was 31.7% (inactive). Also, the viability decrease (inhibition) in test [7] was 67.4% (active); in test [8] it was -2.6% (inactive).
For `OC1(c2ccc(Cl)cc2)CCNCC1`, the nuclear beta-catenin stimulation in test [1] (at 10 µM) is -0.1% (inactive); in test [1] (stimulation, at 2 µM) it was -1.2%. Further, the insulin secretion stimulation in test [2] was 6.1% (inactive). Besides, the viability decrease in test [3] is 13.1% (inactive). Besides, the tube area decrease in test [4] is 7.8% (inactive). The GLP1 secretion stimulation in test [5] was 1.3% (inactive). The inhibition of viability in test [6] was 23.2% (inactive). The viability decrease (inhibition) in test [7] is 30.5% (inactive); in test [8] it was 8.8% (inactive).
For the molecule `CCOC(=O)C(=O)c1csc(NC=O)n1`, the nuclear beta-catenin stimulation is -0.7% (inactive) in test [1] (at 10 µM) and -0.8% in test [1] (stimulation, at 2 µM). In test [2], the insulin secretion stimulation is 2.4% (inactive). Besides, in test [3], the viability decrease is -15.5% (inactive). Also, the tube area decrease in test [4] is -9.4% (inactive). In addition, the GLP1 secretion stimulation in test [5] is -2% (inactive). Further, the inhibition of viability in test [6] was 1.1% (inactive). Further, the viability decrease (inhibition) is -10.2% (inactive) in test [7] and 7.8% (inactive) in test [8].
For `O=S(O)CO`, the nuclear beta-catenin stimulation in test [1] (at 10 µM) was 2.1% (inactive); in test [1] (stimulation, at 2 µM) it was 0.9%. For the same molecule, the insulin secretion stimulation in test [2] was 0.6% (inactive). In addition, the viability decrease in test [3] was -7.1% (inactive). For the same molecule, in test [4], the tube area decrease was 9.9% (inactive). In test [5], the GLP1 secretion stimulation was -1.1% (inactive). In addition, the inhibition of viability in test [6] is -0.4% (inactive). For the same molecule, the viability decrease (inhibition) is -0.9% (inactive) in test [7] and 2.7% (inactive) in test [8].
With `Nc1ccc2c(c1)CN1C(=O)c3ccccc3C1=N2`, the nuclear beta-catenin stimulation was 3.6% (inactive) in test [1] (at 10 µM) and -0.3% in test [1] (stimulation, at 2 µM). Further, the insulin secretion stimulation in test [2] is 4.2% (inactive). In test [3], the viability decrease was 44.4% (inactive). In addition, the tube area decrease in test [4] was 44.6% (active). Further, the GLP1 secretion stimulation in test [5] is 2% (inactive). For the same molecule, the inhibition of viability in test [6] is 13.1% (inactive). The viability decrease (inhibition) in test [7] is 79.4% (active); in test [8] it was 28.1% (inactive).
`COc1cc(OC)nc(O[C@H](C(=O)O)C(OC)(c2ccccc2)c2ccccc2)n1`: the nuclear beta-catenin stimulation in test [1] (at 10 µM) is 2.7% (inactive); in test [1] (stimulation, at 2 µM), -0.4%. Moreover, the insulin secretion stimulation in test [2] was 1% (inactive). Also, in test [3], the viability decrease is 1.1% (inactive). Also, in test [4], the tube area decrease is -16.9% (inactive). Moreover, the GLP1 secretion stimulation in test [5] was 3.3% (inactive). For the same molecule, in test [6], the inhibition of viability is 1.2% (inactive). Moreover, the results for the viability decrease (inhibition) in test [7] and in test [8] were 6.1% (inactive) and 2.4% (inactive), respectively.
Turning to `CCCC(O)C(CC)CO` (stereo not given), the nuclear beta-catenin stimulation was -0.6% (inactive) in test [1] (at 10 µM) and 1.4% in test [1] (stimulation, at 2 µM). Further, in test [2], the insulin secretion stimulation is -1.8% (inactive). Moreover, the viability decrease in test [3] is -18.3% (inactive). Moreover, in test [4], the tube area decrease is 16.6% (inactive). Moreover, in test [5], the GLP1 secretion stimulation is -0.4% (inactive). The inhibition of viability in test [6] is 3.33% (inactive). For the same molecule, the values for the viability decrease (inhibition) in test [7] and in test [8] were 2.8% (inactive) and 2.4% (inactive), respectively.
